Source: PubChem BioAssay (NCATS)
Where “and” joins values, the source holds several entries; their conditions need not be identical. Equal entries are not always repeated. Results filed as inconclusive are left out. Calls of active or inactive are those of the source. Unless noted, calls follow the shape of the dose curve; as a rule, active = well fitted curve in the direction sought with a large enough effect; inconclusive = small, poorly fitted or top-dose-only effect, or another doubt; inactive = no such curve, though single readings can be large; an effect the other way counts as inactive or inconclusive.

What was measured:
[1] = target: Cytochrome P450 3A4 (Homo sapiens) (UniProt P08684); assay: qHTS Assay for Inhibitors and Substrates of Cytochrome P450 3A4 (AID 884); also: potency is read from the fitted curve at half-maximal effect; nearly all actives have a fitted effect of over 50% in size
How it was run: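 Luminescent readout of luciferin produced by CYP3A4 (20 nM) dealkylation of Luciferin-PPXE, 25 uM (its KM). NADPH-driven reaction ran 60 min at RT after 10 min compound preincubation; data scaled to 57 uM ketoconazole as 100% inhibition.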

[2] = target: Cytochrome P450 3A4 (Homo sapiens) (UniProt P08684); assay: qHTS Assay for Activators of Cytochrome P450 3A4 (AID 885); also: nearly all actives have a fitted effect of over 65% in size
How it was run: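 Human CYP3A4 dealkylates Luciferin-PPXE to luciferin, which luciferase detection converts to light. Substrate was at its KM (25uM), buffer 200mM KPO4, reaction 60 min at RT.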

[3] = target: Pyruvate kinase (Leishmania mexicana) (UniProt Q27686); assay: qHTS Validation Assay for Inhibitors of Leishmania Mexicana Pyruvate Kinase (AID 945)
How it was run: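 Luminescent ATP detection (PKLight) after a 1 h room-temperature reaction of 0.2 nM LmPYK E451W mutant with 0.5 mM PEP and 0.1 mM ADP at pH 7.2. Activity is normalized to DMSO-only control wells.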

[4] = target: Alpha-galactosidase (Coffea arabica) (UniProt Q42656); assay: Counterscreen for Glucocerebrosidase Inhibitors: qHTS Assay for Coffee Bean alpha-Galactosidase at pH 4.5 (AID 957); also: series mostly up to about 77 µM
How it was run: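 Enzyme is added first (2 nM final), then compounds titrated from 0.7 nM to 77 uM, then 80 uM 4-methylumbelliferyl alpha-D-galactopyranoside; after 20 min at room temperature a pH 10 NaOH/glycine stop precedes fluorescence reading at 365/440 nm.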

[5] = target: Alpha-galactosidase (Coffea arabica) (UniProt Q42656); assay: Counterscreen for Glucocerebrosidase Inhibitors: qHTS Assay for Coffee Bean alpha-Galactosidase at pH 5.9 (AID 998)
How it was run: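 Fluorogenic 4-MU substrate hydrolysis, 80 uM substrate and 2 nM coffee bean alpha-galactosidase, pH 5.9 citrate buffer, 20 min at room temperature, then NaOH/glycine stop. Titration 0.7 nM–77 uM, normalized to no-enzyme and enzyme controls, AC50 via Hill equation.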

[6] = target: Endonuclease 4 (Escherichia coli (strain K12)) (UniProt P0A6C1); assay: Counterscreen for APE1 Inhibitors: qHTS Validation Assay for Inhibitors of Endonuclease IV (AID 1708)
How it was run: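 Incision of a double-stranded 50 nM TAMRA/BHQ-2 abasic substrate was followed kinetically (525/598 nm, reads every 60 s) after 15 min enzyme–compound preincubation with 2 nM EndoIV in pH 7.5 Tris buffer with MgCl2, DTT and Tween-20; concentration-response format.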

[7] = qHTS for differential inhibitors of proliferation of Plasmodium falciparum line 7G8 (AID 1815);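 also: potency is read from the fitted curve at half-maximal effect; parasite growth measured after three days of incubation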
[8] = qHTS for differential inhibitors of proliferation of Plasmodium falciparum line GB4 (AID 1816); details: Potency: Plasmodium falciparum GB4 proliferation inhibition;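 also: potency is read from the fitted curve at half-maximal effect; parasite growth measured after 72 h incubation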
[9] = qHTS for differential inhibitors of proliferation of Plasmodium falciparum line 3D7 (AID 1876); also: potency is read from the fitted curve at half-maximal effect
[10] = qHTS for differential inhibitors of proliferation of Plasmodium falciparum line D10 (AID 1877);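 also: potency is read from the fitted curve at half-maximal effect; parasites grown with compound for 72 h before DNA staining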
[11] = qHTS for differential inhibitors of proliferation of Plasmodium falciparum line Dd2 (AID 1882); details: Potency: Plasmodium falciparum Dd2 proliferation inhibition; also: potency is read from the fitted curve at half-maximal effect; nearly all actives have a fitted effect of over 65% in size
How it was run: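 SYBR Green DNA fluorescence (ex 485, em 535 nm) after overnight lysis quantifies parasite growth; compound exposure lasted 72 h at 37 C on infected red cells at 2.5% hematocrit, 0.3% parasitemia (final). Artemisinin 0.29 uM and vehicle wells define normalization.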

[12] = qHTS for differential inhibitors of proliferation of Plasmodium falciparum line W2 (AID 1883); details: Potency: Plasmodium falciparum W2 proliferation inhibition;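 also: potency is read from the fitted curve at half-maximal effect; parasites grown with compound for 72 h before lysis and staining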
[13] = qHTS for differential inhibitors of proliferation of Plasmodium falciparum line HB3 (AID 1886); details: Potency: Plasmodium falciparum HB3 proliferation inhibition;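 also: potency is read from the fitted curve at half-maximal effect; parasites grown with compound for 72 h before SYBR Green readout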
[14] = target: ATP-dependent DNA helicase Q1 (Homo sapiens) (UniProt P46063); assay: qHTS Validation Assay for Inhibitors of RecQ-Like Dna Helicase 1 (RECQ1) (AID 2353); also: potency is read from the fitted curve at half-maximal effect
How it was run: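 RECQ1T1 50 nM; forked duplex (20 bp + 30-nt ss tails) 200 nM, ATP 2 mM final; pH 8.0, 2 mM MgCl2, 2.5 ug/ml poly(dI-dC); 15 min compound preincubation; discontinuous kinetic read over 2 h at RT.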

[15] = Validation screen for inhibitors of Lassa infection (AID 463096; calls by dose curve)
[16] = target: DNA polymerase III PolC-type (Bacillus subtilis (strain 168)) (UniProt P13267); assay: qHTS Validation Assay for the Inhibitors of DNA Replication in Gram-Positive Bacteria (AID 485295); also: potency is read from the fitted curve at half-maximal effect
How it was run: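 Primed replication of single-stranded M13Gori by a four-protein B. subtilis holoenzyme is measured at room temperature. Double-stranded product is quantified by PicoGreen fluorescence after an EDTA stop; inhibition is scaled between DMSO and EDTA controls.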

[17] = Quantitative high throughput screen for delayed death inhibitors of the malarial parasite plastid, 96 hour incubation (AID 488745); also: potency is read from the fitted curve at half-maximal effect; nearly all actives have a fitted effect of over 70% in size
How it was run: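 Readout is firefly luciferase luminescence from an integrated reporter in P. falciparum; lower signal marks inhibited growth. Cultures at 2% hematocrit and 0.1% parasitemia were treated with compound across two generations (96 h, 37 C, 5% CO2).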

[18] = Quantitative high throughput screen for delayed death inhibitors of the malarial parasite plastid, 48 hour incubation (AID 488752); also: potency is read from the fitted curve at half-maximal effect; nearly all actives have a fitted effect of over 65% in size
How it was run: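 First, compound was pinned into RPMI 1640 medium containing 0.5% Albumax. Next, reporter-parasite-infected erythrocytes were added to 2% hematocrit and 0.1% parasitemia. After 48 h at 37 C under 5% CO2, luciferase detection reagent was added and luminescence read.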

[19] = target: Flap endonuclease 1 (Homo sapiens) (UniProt P39748); assay: qHTS Validation Assay for the Inhibitors of Human Flap endonuclease 1 (FEN1) (AID 488816); also: potency is read from the fitted curve at half-maximal effect
How it was run: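 qHTS format: compounds and 10 nM FEN1 incubated 15 min at room temperature before adding 50 nM substrate. Cleavage followed by reads at 0 and 15 min; normalized data fitted to a four-parameter Hill curve.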

[20] = target: M-phase phosphoprotein 8 (Homo sapiens) (UniProt Q99549); assay: qHTS Validation Assay for Inhibitors for MPP8 Chromodomain Interactions with Methylated Histone Tails (AID 488949); also: potency is read from the fitted curve at half-maximal effect; nearly all actives have a fitted effect of over 55% in size
How it was run: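 Disruption of the preformed MPP8–trimethyl-H3K9 peptide complex (both 50 nM, 30 min, RT) is measured after 30 min compound exposure, using AlphaScreen proximity beads; aurintricarboxylic acid titration serves as plate control.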

[21] = target: Chromobox protein homolog 1 (Homo sapiens) (UniProt P83916); assay: qHTS Validation Assay for Inhibitors of HP1-beta Chromodomain Interactions with Methylated Histone Tails (AID 488953); also: potency is read from the fitted curve at half-maximal effect; nearly all actives have a fitted effect of over 50% in size
How it was run: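 Disruption of preformed HP1-beta:H3K9me3 peptide complexes (both 50 nM, PBS pH 7.4 with 0.01% Tween-20) is measured by AlphaScreen after 30 min compound exposure at room temperature, using streptavidin donor and nickel chelate acceptor beads at 10 ug/mL final.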

[22] = target: Peptidyl-prolyl cis-trans isomerase NIMA-interacting 1 (Homo sapiens) (UniProt Q13526); assay: qHTS Validation Assay to Find Inhibitors of Pin1 (AID 504536; active = well fitted inhibition curve with a large enough effect in the polarisation, with a control signal flat, not every such curve was filed as active; the % refers to the polarisation; also: potency is read from the fitted curve at half-maximal effect)
How it was run: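 Fluorescence polarization competition: compounds (titration) displace HiFluor-488-labeled Pin1-1b peptide from Pin1 (0.3 uM final) in pH 7.5 HEPES buffer with DTT, 10 min at room temperature; %Activity normalized to no-enzyme wells, curves fitted.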

[23] = target: Phosphoglycerate kinase, glycosomal (Trypanosoma brucei brucei) (UniProt P07378); assay: qHTS Validation Assay to Find Inhibitors of Phosphoglycerate Kinase (AID 504547); also: potency is read from the fitted curve at half-maximal effect
How it was run: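 Luminescence end-point (Kinase-Glo Plus, 10 min) after a 60 min room-temperature coupled reaction. GAPDH at 100nM final supplies 1,3-BPG to PGK. Buffer: 100mM TEA pH 7.6, 5mM MgCl2, 0.01% Tween-20. Wells lacking PGK served as controls.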

[24] = Inducers of the Endoplasmic Reticulum Stress Response (ERSR) in human glioma: Validation (AID 504836)
How it was run: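 ERSR induction read as luciferase luminescence (Bright-Glo, 10 min at room temperature) in stably transfected human U87-MG glioma cells exposed to compounds for 16 h, using GRP78 as sensor.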

[25] = target: Hexokinase-4 (Homo sapiens) + Glucokinase regulatory protein (Homo sapiens) (UniProt P35557+Q14397); assay: qHTS assay for inhibitors of recombinant human GCK-GKRP interaction: Diaphorase-coupled assay (AID 743205)
How it was run: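 Inhibitors of the GCK–GKRP complex relieve GKRP suppression of GCK, detected through a G6PDH–diaphorase cascade reducing resazurin. Human GST-GCK and FLAG-GKRP are used at 10 nM with 5 mM glucose and 0.4 mM ATP.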

[26] = qHTS for Inhibitors of the Functional Ribonucleoprotein Complex (vRNP) of Lassa (LASV) Arenavirus: LASV Primary Screen - GLuc reporter signal (AID 1347082; calls by dose curve; tested in HEK293 reporter line; also: series mostly up to about 57 µM; nearly all actives have a fitted effect of over 60% in size)
[27] = qHTS for Inhibitors of the Functional Ribonucleoprotein Complex (vRNP) of Lassa (LASV) Arenavirus: Viability assay - alamar blue signal for LASV Primary Screen (AID 1347083; calls by dose curve; tested in HEK293 reporter line; also: series mostly up to about 57 µM; nearly all actives have a fitted effect of over 80% in size)
[28] = qHTS for Inhibitors of the Functional Ribonucleoprotein Complex (vRNP) of Lymphocytic Choriomeningitis Arenaviruses (LCMV): Viability assay - alamar blue signal for LCMV Primary Screen (AID 1347085; calls by dose curve; tested in HEK293 reporter line; also: series mostly up to about 57 µM; nearly all actives have a fitted effect of over 80% in size)
[29] = target: Nucleoprotein (Lymphocytic choriomeningitis virus (strain Armstrong)) (UniProt P09992); assay: qHTS for Inhibitors of the Functional Ribonucleoprotein Complex (vRNP) of Lymphocytic Choriomeningitis Arenaviruses (LCMV): LCMV Primary Screen - GLuc reporter signal (AID 1347086; calls by dose curve; also: series mostly up to about 57 µM; nearly all actives have a fitted effect of over 70% in size)

Sequence of Cytochrome P450 3A4 (Homo sapiens) (P08684 whole entry, looked up): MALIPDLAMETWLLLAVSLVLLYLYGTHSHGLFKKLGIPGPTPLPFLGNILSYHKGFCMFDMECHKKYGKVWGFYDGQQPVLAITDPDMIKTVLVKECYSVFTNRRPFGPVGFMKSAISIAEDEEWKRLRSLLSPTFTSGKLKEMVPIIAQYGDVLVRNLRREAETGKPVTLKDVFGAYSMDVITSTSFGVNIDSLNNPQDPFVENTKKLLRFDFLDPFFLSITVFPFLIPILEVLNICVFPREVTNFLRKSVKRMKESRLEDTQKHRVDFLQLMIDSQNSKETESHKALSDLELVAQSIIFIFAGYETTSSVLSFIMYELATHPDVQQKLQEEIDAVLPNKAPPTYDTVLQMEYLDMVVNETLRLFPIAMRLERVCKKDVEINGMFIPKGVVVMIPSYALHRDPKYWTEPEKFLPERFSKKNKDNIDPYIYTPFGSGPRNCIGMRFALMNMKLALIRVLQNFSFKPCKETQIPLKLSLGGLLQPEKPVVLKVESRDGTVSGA
Sequence of Alpha-galactosidase (Coffea arabica) (Q42656 whole entry, looked up): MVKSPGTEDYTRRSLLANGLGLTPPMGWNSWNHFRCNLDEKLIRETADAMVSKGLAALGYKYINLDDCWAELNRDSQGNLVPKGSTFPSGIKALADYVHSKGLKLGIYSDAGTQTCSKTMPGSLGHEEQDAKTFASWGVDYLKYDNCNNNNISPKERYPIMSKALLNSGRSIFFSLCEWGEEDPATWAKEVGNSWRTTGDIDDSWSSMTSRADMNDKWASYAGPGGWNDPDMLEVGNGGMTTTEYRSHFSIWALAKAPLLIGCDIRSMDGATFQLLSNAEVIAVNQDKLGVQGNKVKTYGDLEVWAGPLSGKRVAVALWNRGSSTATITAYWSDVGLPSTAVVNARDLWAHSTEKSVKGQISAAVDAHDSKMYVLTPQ
Sequence of M-phase phosphoprotein 8 (Homo sapiens) (Q99549 whole entry, looked up): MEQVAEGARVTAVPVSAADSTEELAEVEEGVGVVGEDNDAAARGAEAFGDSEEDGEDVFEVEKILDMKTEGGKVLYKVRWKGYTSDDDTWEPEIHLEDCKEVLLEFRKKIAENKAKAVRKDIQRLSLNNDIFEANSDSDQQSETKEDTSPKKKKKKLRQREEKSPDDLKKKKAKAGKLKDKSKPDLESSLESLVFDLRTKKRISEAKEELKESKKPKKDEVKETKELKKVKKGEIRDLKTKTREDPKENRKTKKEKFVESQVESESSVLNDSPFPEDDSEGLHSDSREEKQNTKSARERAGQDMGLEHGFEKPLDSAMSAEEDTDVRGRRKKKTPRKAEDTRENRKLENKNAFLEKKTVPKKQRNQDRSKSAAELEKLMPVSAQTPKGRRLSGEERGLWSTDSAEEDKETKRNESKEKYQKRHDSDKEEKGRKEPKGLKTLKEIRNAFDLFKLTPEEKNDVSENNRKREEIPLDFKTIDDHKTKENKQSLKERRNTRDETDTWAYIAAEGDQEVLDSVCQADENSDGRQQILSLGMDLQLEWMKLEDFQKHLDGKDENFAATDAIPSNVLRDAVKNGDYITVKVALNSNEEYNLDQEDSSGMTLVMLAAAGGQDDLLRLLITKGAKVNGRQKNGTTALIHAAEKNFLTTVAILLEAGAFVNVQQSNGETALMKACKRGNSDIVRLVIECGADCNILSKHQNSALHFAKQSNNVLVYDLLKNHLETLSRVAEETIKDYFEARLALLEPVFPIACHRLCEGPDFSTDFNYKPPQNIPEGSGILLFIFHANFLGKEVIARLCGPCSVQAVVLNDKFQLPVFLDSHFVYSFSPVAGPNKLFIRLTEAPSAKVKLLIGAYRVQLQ
Sequence of Hexokinase-4 (Homo sapiens) + Glucokinase regulatory protein (Homo sapiens) (P35557 whole entry, looked up): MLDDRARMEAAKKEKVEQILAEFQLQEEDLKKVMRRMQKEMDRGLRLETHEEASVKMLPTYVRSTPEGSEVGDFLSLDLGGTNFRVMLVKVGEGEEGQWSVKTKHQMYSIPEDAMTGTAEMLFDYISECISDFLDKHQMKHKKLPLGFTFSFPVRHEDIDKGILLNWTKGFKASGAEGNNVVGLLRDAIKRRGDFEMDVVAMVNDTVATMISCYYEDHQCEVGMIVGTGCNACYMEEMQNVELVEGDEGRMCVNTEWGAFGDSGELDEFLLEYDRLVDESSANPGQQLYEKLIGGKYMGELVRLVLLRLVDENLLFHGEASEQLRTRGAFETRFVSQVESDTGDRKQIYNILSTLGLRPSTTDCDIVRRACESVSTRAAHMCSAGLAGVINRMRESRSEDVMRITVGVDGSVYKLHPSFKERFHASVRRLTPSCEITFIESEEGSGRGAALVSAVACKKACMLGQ
Sequence of Hexokinase-4 (Homo sapiens) + Glucokinase regulatory protein (Homo sapiens) (Q14397 whole entry, looked up): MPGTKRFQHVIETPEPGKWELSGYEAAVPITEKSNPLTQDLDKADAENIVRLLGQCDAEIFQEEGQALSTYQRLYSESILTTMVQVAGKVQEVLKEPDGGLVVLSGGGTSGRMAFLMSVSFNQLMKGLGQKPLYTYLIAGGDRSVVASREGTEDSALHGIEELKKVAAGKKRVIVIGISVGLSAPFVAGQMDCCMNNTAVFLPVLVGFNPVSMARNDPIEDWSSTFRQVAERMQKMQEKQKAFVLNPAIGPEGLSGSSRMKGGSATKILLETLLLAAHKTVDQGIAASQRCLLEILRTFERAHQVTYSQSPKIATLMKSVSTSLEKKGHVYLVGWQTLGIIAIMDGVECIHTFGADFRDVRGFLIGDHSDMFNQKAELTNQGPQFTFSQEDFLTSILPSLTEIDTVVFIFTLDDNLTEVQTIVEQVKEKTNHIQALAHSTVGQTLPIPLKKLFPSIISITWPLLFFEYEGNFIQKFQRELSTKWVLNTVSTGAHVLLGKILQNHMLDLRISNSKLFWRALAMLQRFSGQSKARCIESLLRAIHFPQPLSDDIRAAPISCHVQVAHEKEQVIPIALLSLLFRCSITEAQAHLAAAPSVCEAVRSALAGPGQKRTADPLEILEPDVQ
Sequence of ATP-dependent DNA helicase Q1 (Homo sapiens) (P46063 whole entry, looked up): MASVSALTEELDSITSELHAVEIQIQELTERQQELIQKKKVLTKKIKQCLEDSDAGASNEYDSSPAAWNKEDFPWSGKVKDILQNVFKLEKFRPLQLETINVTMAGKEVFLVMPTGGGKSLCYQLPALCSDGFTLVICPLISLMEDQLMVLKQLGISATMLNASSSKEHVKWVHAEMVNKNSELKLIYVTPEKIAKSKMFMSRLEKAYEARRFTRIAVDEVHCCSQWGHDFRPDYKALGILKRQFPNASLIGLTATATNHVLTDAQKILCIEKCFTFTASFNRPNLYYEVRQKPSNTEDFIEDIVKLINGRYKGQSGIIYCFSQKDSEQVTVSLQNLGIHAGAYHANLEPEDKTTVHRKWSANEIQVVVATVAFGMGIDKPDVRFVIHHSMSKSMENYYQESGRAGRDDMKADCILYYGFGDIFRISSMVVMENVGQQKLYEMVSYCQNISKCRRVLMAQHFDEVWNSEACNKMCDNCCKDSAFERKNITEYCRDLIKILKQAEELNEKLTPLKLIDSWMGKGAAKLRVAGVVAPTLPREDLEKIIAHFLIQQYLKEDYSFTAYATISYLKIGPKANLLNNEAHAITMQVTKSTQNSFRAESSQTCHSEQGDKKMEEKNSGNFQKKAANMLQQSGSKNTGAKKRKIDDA
Sequence of DNA polymerase III PolC-type (Bacillus subtilis (strain 168)) (P13267 whole entry, looked up): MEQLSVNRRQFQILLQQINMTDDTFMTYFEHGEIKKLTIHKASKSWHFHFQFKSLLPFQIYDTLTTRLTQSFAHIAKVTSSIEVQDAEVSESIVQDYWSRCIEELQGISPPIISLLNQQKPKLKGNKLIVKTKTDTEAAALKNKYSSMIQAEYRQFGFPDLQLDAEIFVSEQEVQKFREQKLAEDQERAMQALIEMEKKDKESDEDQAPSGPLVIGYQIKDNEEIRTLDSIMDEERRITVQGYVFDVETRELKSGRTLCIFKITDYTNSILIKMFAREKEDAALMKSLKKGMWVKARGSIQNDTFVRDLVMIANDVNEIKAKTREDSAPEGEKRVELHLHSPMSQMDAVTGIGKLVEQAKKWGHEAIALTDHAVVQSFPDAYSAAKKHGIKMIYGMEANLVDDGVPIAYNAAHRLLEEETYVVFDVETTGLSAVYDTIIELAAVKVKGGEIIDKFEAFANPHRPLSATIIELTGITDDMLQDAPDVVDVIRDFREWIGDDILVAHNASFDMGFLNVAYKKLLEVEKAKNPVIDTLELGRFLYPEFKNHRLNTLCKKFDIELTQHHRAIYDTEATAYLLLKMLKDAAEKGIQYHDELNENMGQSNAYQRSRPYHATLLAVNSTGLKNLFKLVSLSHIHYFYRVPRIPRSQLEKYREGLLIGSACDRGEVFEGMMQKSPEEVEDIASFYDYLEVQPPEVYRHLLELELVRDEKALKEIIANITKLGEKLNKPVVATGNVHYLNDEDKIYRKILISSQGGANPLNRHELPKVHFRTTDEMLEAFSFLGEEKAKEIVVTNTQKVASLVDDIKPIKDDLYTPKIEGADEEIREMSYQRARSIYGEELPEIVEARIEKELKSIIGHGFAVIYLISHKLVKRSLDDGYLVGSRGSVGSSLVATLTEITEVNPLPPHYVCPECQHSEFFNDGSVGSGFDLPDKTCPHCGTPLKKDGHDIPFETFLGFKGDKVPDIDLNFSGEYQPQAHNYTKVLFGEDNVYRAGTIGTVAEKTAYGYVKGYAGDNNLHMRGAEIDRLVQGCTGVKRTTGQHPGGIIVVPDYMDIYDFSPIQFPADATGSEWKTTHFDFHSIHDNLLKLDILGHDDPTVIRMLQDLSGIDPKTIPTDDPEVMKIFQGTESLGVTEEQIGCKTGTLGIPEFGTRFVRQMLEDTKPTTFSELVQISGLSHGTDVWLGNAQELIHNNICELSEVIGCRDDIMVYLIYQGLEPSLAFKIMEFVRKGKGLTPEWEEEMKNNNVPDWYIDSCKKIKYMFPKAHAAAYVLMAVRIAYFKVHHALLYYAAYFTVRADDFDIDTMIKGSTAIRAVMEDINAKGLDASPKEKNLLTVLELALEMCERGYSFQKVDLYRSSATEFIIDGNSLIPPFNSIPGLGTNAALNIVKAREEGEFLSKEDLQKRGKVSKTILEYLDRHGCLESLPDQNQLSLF

## N#C/C(=C\c1ccc(O)c(O)c1)C(=O)NCCCNC(=O)/C(C#N)=C/c1ccc(O)c(O)c1
[1]
  Potency: 2000 nM (active)
[2]
  Potency: inactive
[3]
  outcome: inactive
[4]
  outcome: inactive
[5]
  outcome: inactive
[6]
  outcome: inactive
[7]
  Potency: 2820 nM (active)
[8]
  Potency: 2240 nM (active)
[9]
  Potency: 2240 nM (active)
[10]
  Potency: 2240 nM (active)
[11]
  Potency: 3160 nM (active)
[12]
  Potency: 2240 nM (active)
[13]
  Potency: 2000 nM (active)
[14]
  Potency: 447 nM (active)
[15]
  Potency: inactive
[16]
  Potency: 21200 nM (active)
[17]
  Potency: 8280 nM (active)
[18]
  Potency: 10400 nM (active)
[19]
  Potency: 670 nM (active)
[20]
  Potency: 316 nM (active) and 2.12 µM (active)
[21]
  Potency: 3770 nM (active)
[22]
  Potency: 849 nM (active)
[23]
  Potency: 1900 nM (active)
[24]
  outcome: inactive
[25]
  outcome: inactive
[26]
  Potency: inactive
[27]
  Potency: inactive
[28]
  Potency: inactive
[29]
  Potency: inactive
